Records with an inconclusive call do not appear. Calls of active or inactive are those of the source. How the source made its calls: active means hit-call score of the fitted dose curve at least 0.9, where 1 is the maximum; inconclusive means response in the unintended direction; inactive means score below 0.9.
Target: human Complement Component 5, Anaphylatoxin Receptor (C5a), C5AR1 (gene 728) (UniProt P21730)
Assay: NVS_GPCR_hC5a: NovaScreen (NVS) G Protein-Coupled Receptor Assay for human Complement Component 5, Anaphylatoxin Receptor (C5a)
Description: NVS_GPCR_hC5a is a biochemical, single-readout assay that uses extracted gene-proteins from U937 in a cell-free assay. Measurements were taken 2 hours after chemical dosing in a 96-well plate.NVS_GPCR_hC5a is one of one assay component(s) measured or calculated from the NVS_GPCR_hC5a assay. It is designed to make measurements of radioligand binding, a form of binding reporter, as detected with scintillation counting signals by Filter-based radiodetection technology.Data from the assay component NVS_GPCR_hC5a was analyzed into 1 assay endpoint. This assay endpoint, NVS_GPCR_hC5a, was analyzed in the positive analysis fitting direction relative to DMSO as the negative control and baseline of activity. Using a type of binding reporter, loss-of-signal activity can be used to understand changes in the binding as they relate to the gene C5AR1. Furthermore, this assay endpoint can be referred to as a primary readout, because the performed assay has only produced 1 assay endpoint. To generalize the intended target to other relatable targets, this assay endpoint is annotated to the gpcr intended target family, where the subfamily is rhodopsin-like receptor.
Binding assays used specific radioligands (tritiated, iodinated) with non-radioactive competitive displacement ligands in agonist or antagonist protocols (as indicated) and various reference compounds and inhibitors to titrate specific binding to receptors and transporters. Most enzyme assays (CYPs, kinases, phosphatases, proteases, HDACs) used recombinant protein and specific substrates (fluorescence mostly, some colorimetric and radioactive) and inhibitors, followed by a biochemical separation of substrate and product. All assays for the biochemical HTS were initially run in duplicate at a single concentration (10 uM for CYP450 assays and 25 uM for all others). Assay-chemical combinations meeting a pre-defined threshold (e.g., 30% inhibition and other criteria defined below) were then run in singleton concentration-response format with maximum concentration of 20 uM for CYPs and 50 uM for all others. Each assay was run with positive and negative controls, and concurrent controls on every plate. The follow-up (secondary) screen tested active chemical-pairs in concentration series, as well as a few additional assays not tested in the primary screen, some selected negative inactives, and several cases re-run in the concentration series for confirmatory purposes.

human Complement Component 5, Anaphylatoxin Receptor (C5a), C5AR1 (gene 728), sequence (P21730 whole entry, looked up): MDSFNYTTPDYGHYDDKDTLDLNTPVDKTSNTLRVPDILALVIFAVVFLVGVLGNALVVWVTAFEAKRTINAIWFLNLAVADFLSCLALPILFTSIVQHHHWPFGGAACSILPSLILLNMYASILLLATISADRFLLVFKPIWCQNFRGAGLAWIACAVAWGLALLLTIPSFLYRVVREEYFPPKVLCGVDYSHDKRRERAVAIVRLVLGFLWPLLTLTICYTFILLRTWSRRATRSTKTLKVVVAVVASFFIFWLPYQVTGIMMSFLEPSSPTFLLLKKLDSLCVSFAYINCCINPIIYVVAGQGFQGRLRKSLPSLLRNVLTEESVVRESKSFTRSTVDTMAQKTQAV

With `Oc1ccc(C(c2ccc(O)cc2)C(Cl)(Cl)Cl)cc1` as the compound, how does the outcome read?
Its outcome is “inactive”.

Which outcome does the source give for `C#CCOS(=O)OC1CCCCC1Oc1ccc(C(C)(C)C)cc1` (centres undefined) here?
Its outcome is “inactive”.

Which outcome does the source give for `COc1cc(OC)nc(NC(=O)NS(=O)(=O)c2ncccc2OCC(F)(F)F)n1` here?
The outcome was “inactive”.

Which outcome does the source give for `COc1ccc(C(c2ccc(OC)cc2)C(Cl)(Cl)Cl)cc1` here?
The outcome was “inactive”.

How did the outcome turn out when `CCOC(=O)NCCOc1ccc(Oc2ccccc2)cc1` was run?
The outcome was “inactive”.

For `CCOC(=O)O[C@H](C)OC(=O)c1ccc2c(c1)cc(C(=O)NC1CCN(C(C)C)CC1)n2Cc1cc(-c2ccc(Cl)s2)on1`, which AC50 is on record?
Its AC50 is 39.6 µM (active).

Which outcome does the source give for `COC(=O)c1c(C(F)F)nc(C(F)(F)F)c(C2=NCCS2)c1CC(C)C` here?
Its outcome is “inactive”.

Which outcome does the source give for `C=CCc1cc(S(=O)(=O)c2ccc(O)c(CC=C)c2)ccc1O` here?
Its outcome is “inactive”.

`[Cl-].[Cl-].[Hg+2]` was tested. Which AC50 did it give?
The AC50 was 25 µM (active).

Which outcome does the source give for `CCCCCCCCCC` here?
Its outcome is “inactive”.

With `CCCCCCCCCC[N+](C)(C)CCCCCCCCCC` as the compound, how does the AC50 read?
The AC50 was 42.3 µM (active).

For `CCC[CH2][Sn]([Cl])([CH2]CCC)[CH2]CCC`, which outcome is on record?
The outcome was “inactive”.

`CC1(C)C(C=C(Cl)Cl)C1C(=O)OC(C#N)c1cccc(Oc2ccccc2)c1` (centres undefined) was tested. Which outcome did it give?
The outcome was “inactive”.

For `CCC(C)(C)C(=O)OC1=C(c2ccc(Cl)cc2Cl)C(=O)OC12CCCCC2`, which outcome is on record?
Its outcome is “inactive”.
